The supplement of paper PMC10849652
The full data set covers some 7,900 targets. This sample favours those with a hit. About 0.6% of all pairs of compound and target were hits. Unmarked numbers belong to inactive results.

Compound: C1=CC=C(C=C1)C2=NC(=C(N2)C3=CC=NC=C3)C4=CC(=C(C=C4)Cl)O
Assay: log2 fold change, soluble protein after heating vs DMSO (PISA); higher = thermal stabilisation; K562 cells, 10 uM, 30 min; active = over 0.2 and 3.5 SD of the protein, either way, in both replicates (recomputed)
Procedure, shortened: (§1)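 K562 cells at 2×10^6 cells/mL were exposed to 10 μM compound for 30 min, then aliquots were heated for 3 min across 48°C-58°C, pooled, and extracted in PBS containing 0.5% NP-40 at 4°C. The supernatant after 21,000xg for 90 min was taken as soluble protein and measured by TMTpro 16plex LC-MS/MS with channel sums equalised. Thermal stability is reported relative to control samples, with values from duplicates. Fold changes are given on a log2 scale.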

UniProt Q9HAD4, sequence (Q9HAD4 whole entry, looked up): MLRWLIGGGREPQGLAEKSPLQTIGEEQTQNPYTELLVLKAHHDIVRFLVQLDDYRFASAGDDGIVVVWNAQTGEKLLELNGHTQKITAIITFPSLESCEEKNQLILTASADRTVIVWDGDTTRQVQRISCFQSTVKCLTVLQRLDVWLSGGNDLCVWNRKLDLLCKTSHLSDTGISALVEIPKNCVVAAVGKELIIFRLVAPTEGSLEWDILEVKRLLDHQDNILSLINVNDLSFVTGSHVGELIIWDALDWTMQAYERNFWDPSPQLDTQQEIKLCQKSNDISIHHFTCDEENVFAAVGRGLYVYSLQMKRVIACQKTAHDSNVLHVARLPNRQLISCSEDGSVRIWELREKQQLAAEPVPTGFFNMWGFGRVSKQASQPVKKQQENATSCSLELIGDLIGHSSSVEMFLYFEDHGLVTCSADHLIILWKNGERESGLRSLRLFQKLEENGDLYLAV
UniProt Q14139, sequence (Q14139 whole entry, looked up): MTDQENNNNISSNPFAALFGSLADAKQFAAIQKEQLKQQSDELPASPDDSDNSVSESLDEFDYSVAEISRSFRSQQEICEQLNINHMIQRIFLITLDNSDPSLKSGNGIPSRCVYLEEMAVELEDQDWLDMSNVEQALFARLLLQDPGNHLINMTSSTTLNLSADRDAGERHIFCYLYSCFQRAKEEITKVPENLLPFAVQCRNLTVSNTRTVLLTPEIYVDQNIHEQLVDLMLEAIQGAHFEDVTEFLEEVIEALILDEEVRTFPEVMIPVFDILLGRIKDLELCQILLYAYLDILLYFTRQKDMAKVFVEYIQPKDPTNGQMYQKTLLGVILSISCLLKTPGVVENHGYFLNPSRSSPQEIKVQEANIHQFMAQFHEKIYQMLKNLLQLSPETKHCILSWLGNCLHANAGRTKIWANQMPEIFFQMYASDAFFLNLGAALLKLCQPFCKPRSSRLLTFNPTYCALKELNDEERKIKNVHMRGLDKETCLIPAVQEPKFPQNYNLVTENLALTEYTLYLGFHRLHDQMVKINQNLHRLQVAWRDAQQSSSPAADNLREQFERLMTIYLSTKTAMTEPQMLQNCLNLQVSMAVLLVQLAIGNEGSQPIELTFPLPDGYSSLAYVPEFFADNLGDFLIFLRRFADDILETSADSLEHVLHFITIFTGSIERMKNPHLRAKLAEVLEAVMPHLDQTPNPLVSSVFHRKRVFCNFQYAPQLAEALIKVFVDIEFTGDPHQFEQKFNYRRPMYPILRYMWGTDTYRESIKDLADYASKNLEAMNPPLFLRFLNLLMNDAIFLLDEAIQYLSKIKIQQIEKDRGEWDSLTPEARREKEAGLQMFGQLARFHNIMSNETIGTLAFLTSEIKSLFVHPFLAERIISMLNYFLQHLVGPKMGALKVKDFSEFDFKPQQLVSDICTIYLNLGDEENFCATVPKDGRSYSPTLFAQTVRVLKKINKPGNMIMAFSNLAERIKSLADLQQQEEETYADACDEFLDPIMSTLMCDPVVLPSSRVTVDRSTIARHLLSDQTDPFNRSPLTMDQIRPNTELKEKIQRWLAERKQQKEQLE
UniProt Q9H4I3, sequence (Q9H4I3 whole entry, looked up): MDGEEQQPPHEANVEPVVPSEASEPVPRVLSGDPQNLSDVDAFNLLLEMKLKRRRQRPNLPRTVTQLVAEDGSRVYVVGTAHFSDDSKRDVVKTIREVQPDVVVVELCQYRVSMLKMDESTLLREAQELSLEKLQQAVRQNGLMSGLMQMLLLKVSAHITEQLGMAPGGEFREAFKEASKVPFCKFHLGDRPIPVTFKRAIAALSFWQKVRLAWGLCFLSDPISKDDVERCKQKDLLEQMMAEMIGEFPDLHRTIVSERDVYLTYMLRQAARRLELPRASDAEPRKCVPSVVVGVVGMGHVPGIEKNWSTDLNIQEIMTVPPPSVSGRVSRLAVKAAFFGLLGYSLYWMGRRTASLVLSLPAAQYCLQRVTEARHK
UniProt Q5VIR6, sequence (Q5VIR6 whole entry, looked up): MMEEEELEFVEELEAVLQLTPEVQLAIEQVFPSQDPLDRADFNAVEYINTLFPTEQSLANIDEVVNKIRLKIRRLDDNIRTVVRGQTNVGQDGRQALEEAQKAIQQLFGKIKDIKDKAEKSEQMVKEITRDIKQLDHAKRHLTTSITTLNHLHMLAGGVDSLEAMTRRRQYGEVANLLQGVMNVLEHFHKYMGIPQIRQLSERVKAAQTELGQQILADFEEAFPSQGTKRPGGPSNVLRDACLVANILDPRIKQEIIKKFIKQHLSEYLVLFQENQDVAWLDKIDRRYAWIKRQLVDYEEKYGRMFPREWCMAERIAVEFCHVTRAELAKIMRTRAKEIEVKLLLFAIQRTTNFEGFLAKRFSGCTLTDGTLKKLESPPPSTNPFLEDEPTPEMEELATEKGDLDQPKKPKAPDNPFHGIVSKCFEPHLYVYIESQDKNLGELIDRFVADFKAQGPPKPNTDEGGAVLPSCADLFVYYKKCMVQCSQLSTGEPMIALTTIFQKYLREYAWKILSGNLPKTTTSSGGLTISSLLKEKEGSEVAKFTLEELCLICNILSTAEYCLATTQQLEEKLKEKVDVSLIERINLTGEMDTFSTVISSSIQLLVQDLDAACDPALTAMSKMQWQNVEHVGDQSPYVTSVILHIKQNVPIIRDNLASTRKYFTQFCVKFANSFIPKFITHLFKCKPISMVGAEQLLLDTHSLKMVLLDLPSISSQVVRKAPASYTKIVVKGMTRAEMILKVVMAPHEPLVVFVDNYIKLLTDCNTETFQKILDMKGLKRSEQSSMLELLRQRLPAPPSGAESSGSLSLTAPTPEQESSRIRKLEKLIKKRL
UniProt Q9Y2L5, sequence (Q9Y2L5 whole entry, looked up): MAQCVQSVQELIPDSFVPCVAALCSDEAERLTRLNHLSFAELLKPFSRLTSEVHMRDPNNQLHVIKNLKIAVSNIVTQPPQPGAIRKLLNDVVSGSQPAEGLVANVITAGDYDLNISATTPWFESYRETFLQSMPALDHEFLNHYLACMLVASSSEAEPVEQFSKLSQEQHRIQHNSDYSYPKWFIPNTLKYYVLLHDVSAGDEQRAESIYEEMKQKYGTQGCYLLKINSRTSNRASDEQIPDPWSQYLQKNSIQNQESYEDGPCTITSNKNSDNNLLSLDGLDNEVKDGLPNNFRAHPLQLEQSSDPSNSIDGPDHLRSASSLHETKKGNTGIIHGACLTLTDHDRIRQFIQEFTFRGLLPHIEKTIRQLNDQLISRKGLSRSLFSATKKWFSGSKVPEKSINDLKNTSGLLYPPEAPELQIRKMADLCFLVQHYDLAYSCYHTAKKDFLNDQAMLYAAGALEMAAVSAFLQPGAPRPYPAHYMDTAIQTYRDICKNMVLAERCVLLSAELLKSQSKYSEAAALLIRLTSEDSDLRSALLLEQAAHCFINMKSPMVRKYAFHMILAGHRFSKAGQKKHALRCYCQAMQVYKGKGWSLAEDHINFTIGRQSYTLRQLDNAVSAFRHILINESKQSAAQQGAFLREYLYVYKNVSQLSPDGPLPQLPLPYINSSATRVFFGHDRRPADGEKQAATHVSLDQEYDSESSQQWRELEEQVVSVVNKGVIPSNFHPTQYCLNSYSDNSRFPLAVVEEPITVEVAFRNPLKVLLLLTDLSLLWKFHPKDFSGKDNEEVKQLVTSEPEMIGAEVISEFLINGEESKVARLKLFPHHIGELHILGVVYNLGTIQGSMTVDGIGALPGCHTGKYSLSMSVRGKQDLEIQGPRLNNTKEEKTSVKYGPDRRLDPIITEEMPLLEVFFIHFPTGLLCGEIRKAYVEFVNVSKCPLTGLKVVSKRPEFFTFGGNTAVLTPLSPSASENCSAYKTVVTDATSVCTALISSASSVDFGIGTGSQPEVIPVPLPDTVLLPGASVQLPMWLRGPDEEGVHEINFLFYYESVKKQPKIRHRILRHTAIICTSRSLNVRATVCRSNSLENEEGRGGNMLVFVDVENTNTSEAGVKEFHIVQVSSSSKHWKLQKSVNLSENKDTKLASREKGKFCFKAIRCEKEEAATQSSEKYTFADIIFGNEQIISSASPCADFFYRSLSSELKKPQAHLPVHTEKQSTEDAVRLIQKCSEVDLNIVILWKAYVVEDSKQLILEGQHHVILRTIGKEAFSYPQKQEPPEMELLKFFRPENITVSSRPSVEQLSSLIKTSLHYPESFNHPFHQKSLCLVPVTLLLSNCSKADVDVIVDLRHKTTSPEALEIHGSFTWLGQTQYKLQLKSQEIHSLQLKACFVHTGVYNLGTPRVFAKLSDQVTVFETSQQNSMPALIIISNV
UniProt Q9Y5K5, sequence (Q9Y5K5 whole entry, looked up): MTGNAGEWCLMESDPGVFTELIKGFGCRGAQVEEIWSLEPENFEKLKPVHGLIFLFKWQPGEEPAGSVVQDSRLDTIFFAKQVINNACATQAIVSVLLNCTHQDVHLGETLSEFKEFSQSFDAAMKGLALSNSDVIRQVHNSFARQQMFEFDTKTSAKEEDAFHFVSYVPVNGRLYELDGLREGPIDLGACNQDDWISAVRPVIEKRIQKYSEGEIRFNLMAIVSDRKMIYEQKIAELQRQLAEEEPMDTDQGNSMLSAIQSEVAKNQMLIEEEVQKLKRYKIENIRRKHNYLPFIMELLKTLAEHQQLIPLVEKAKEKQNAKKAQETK
UniProt Q5VZI3, sequence (Q5VZI3 whole entry, looked up): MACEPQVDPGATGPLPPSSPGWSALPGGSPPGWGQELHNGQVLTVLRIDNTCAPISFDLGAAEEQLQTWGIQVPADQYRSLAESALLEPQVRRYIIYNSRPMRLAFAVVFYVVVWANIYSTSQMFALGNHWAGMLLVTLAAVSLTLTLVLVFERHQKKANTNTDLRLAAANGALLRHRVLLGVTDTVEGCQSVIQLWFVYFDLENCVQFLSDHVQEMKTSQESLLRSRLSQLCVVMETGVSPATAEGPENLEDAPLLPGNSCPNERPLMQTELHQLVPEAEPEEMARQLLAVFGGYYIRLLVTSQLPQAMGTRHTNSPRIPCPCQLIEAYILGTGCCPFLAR
UniProt Q9UL33, sequence (Q9UL33 whole entry, looked up): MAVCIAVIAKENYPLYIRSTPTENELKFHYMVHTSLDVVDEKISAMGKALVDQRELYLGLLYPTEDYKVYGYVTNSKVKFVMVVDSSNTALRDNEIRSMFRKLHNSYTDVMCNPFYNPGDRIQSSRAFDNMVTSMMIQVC

**Q.** With TRAPPC8 (UniProt Q9Y2L5) as the target, how does the log2 fold change read?
**A.** The log2 fold change was -0.068.

**Q.** With VPS53 isoform 4 (UniProt Q5VIR6) as the target, how does the log2 fold change read?
**A.** The log2 fold change was -0.083.

**Q.** For USO1 isoform 2 (UniProt O60763), which log2 fold change is on record?
**A.** Its log2 fold change is 0.004.

**Q.** Which log2 fold change does the source give for UCHL5 (UniProt Q9Y5K5) here?
**A.** Its log2 fold change is 0.02.

**Q.** Which log2 fold change does the source give for TMEM268 isoform 3 (UniProt Q5VZI3) here?
**A.** The log2 fold change was 0.118.

**Q.** For UBE4A isoform 2 (UniProt Q14139), which log2 fold change is on record?
**A.** Its log2 fold change is -0.039.

**Q.** How did the log2 fold change turn out when TRABD (UniProt Q9H4I3) was run?
**A.** Its log2 fold change is 0.121.

**Q.** How did the log2 fold change turn out when TSG101 (UniProt Q99816) was run?
**A.** Its log2 fold change is -0.032.

**Q.** How did the log2 fold change turn out when TMEM189-UBE2V1 (UniProt I3L0A0) was run?
**A.** The log2 fold change was 0.028.

**Q.** WDR41 (UniProt Q9HAD4) was tested. Which log2 fold change did it give?
**A.** Its log2 fold change is -0.005.

**Q.** TXNL1 (UniProt O43396) was tested. Which log2 fold change did it give?
**A.** The log2 fold change was 0.014.

**Q.** For UGDH (UniProt O60701), which log2 fold change is on record?
**A.** Its log2 fold change is 0.017.

**Q.** For TTC38 (UniProt Q5R3I4), which log2 fold change is on record?
**A.** Its log2 fold change is 0.035.

Compound: C1=CC=C2C(=C1)C3=NNC4=CC=CC(=C43)C2=O
Assay: as above
Procedure, shortened: as §1

**Q.** WDR61 (UniProt Q9GZS3) was tested. Which log2 fold change did it give?
**A.** The log2 fold change was 0.

**Q.** With USP3 (UniProt Q9Y6I4) as the target, how does the log2 fold change read?
**A.** The log2 fold change was -0.052.

**Q.** TOMM20 (UniProt Q15388) was tested. Which log2 fold change did it give?
**A.** Its log2 fold change is -0.006.

**Q.** With TNPO2 (UniProt O14787) as the target, how does the log2 fold change read?
**A.** The log2 fold change was -0.008.

**Q.** For VPS11 (UniProt Q9H270), which log2 fold change is on record?
**A.** Its log2 fold change is -0.011.

**Q.** How did the log2 fold change turn out when TMEM87B (UniProt Q96K49) was run?
**A.** The log2 fold change was -0.143.

**Q.** TRIP10 isoform 2 (UniProt Q15642) was tested. Which log2 fold change did it give?
**A.** Its log2 fold change is 0.055.

**Q.** How did the log2 fold change turn out when TTI1 (UniProt O43156) was run?
**A.** The log2 fold change was 0.008.

**Q.** For UFD1 isoform 1 (UniProt Q92890), which log2 fold change is on record?
**A.** Its log2 fold change is -0.021.

**Q.** For TRAPPC13 isoform 5 (UniProt A5PLN9), which log2 fold change is on record?
**A.** Its log2 fold change is -0.038.

**Q.** With VTI1A (UniProt Q96AJ9) as the target, how does the log2 fold change read?
**A.** The log2 fold change was -0.002.

**Q.** VPS52 (UniProt Q8N1B4) was tested. Which log2 fold change did it give?
**A.** Its log2 fold change is 0.079.

**Q.** For TTC4 (UniProt O95801), which log2 fold change is on record?
**A.** The log2 fold change was 0.025.

**Q.** With TMTC3 (UniProt Q6ZXV5) as the target, how does the log2 fold change read?
**A.** Its log2 fold change is -0.001.

**Q.** Which log2 fold change does the source give for XPO5 (UniProt Q9HAV4) here?
**A.** Its log2 fold change is -0.019.

**Q.** UTP3 (UniProt Q9NQZ2) was tested. Which log2 fold change did it give?
**A.** Its log2 fold change is -0.004.

**Q.** With U2AF2 (UniProt P26368) as the target, how does the log2 fold change read?
**A.** The log2 fold change was -0.048.

**Q.** How did the log2 fold change turn out when TRAPPC2L (UniProt Q9UL33) was run?
**A.** Its log2 fold change is -0.008.

**Q.** How did the log2 fold change turn out when USP14 (UniProt P54578) was run?
**A.** The log2 fold change was 0.015.

**Q.** For USP48 isoform 8 (UniProt Q86UV5), which log2 fold change is on record?
**A.** Its log2 fold change is -0.049.

**Q.** How did the log2 fold change turn out when WDCP (UniProt Q9H6R7) was run?
**A.** Its log2 fold change is -0.068.

**Q.** How did the log2 fold change turn out when TMEM223 (UniProt A0PJW6) was run?
**A.** Its log2 fold change is 0.01.

**Q.** With TSC2 (UniProt P49815) as the target, how does the log2 fold change read?
**A.** Its log2 fold change is 0.063.

**Q.** TRAPPC8 (UniProt Q9Y2L5) was tested. Which log2 fold change did it give?
**A.** The log2 fold change was -0.018.

**Q.** Which log2 fold change does the source give for VPS53 isoform 4 (UniProt Q5VIR6) here?
**A.** The log2 fold change was 0.022.

**Q.** Which log2 fold change does the source give for USO1 isoform 2 (UniProt O60763) here?
**A.** The log2 fold change was -0.028.

**Q.** For UCHL5 (UniProt Q9Y5K5), which log2 fold change is on record?
**A.** Its log2 fold change is 0.03.

**Q.** How did the log2 fold change turn out when TMEM268 isoform 3 (UniProt Q5VZI3) was run?
**A.** The log2 fold change was -0.21.

**Q.** How did the log2 fold change turn out when UBE4A isoform 2 (UniProt Q14139) was run?
**A.** Its log2 fold change is -0.301.

**Q.** With TRABD (UniProt Q9H4I3) as the target, how does the log2 fold change read?
**A.** Its log2 fold change is 0.074.

**Q.** For TSG101 (UniProt Q99816), which log2 fold change is on record?
**A.** Its log2 fold change is 0.

**Q.** With TMEM189-UBE2V1 (UniProt I3L0A0) as the target, how does the log2 fold change read?
**A.** The log2 fold change was -0.009.

**Q.** With WDR41 (UniProt Q9HAD4) as the target, how does the log2 fold change read?
**A.** The log2 fold change was -0.07.

**Q.** For TXNL1 (UniProt O43396), which log2 fold change is on record?
**A.** The log2 fold change was 0.016.

**Q.** Which log2 fold change does the source give for UGDH (UniProt O60701) here?
**A.** The log2 fold change was 0.043.

**Q.** How did the log2 fold change turn out when TTC38 (UniProt Q5R3I4) was run?
**A.** The log2 fold change was 0.09.

Compound: C1CCN(C1)C(=O)NC2=CC=CC(=C2)NC3=NC=C(C(=N3)NCCC4=CN=CN4)Br
Assay: as above
Procedure, shortened: as §1

**Q.** WDR61 (UniProt Q9GZS3) was tested. Which log2 fold change did it give?
**A.** The log2 fold change was 0.077.

**Q.** USP3 (UniProt Q9Y6I4) was tested. Which log2 fold change did it give?
**A.** The log2 fold change was 0.007.

**Q.** With TOMM20 (UniProt Q15388) as the target, how does the log2 fold change read?
**A.** Its log2 fold change is 0.007.

**Q.** Which log2 fold change does the source give for TNPO2 (UniProt O14787) here?
**A.** Its log2 fold change is 0.027.

**Q.** VPS11 (UniProt Q9H270) was tested. Which log2 fold change did it give?
**A.** The log2 fold change was 0.002.

**Q.** With TMEM87B (UniProt Q96K49) as the target, how does the log2 fold change read?
**A.** The log2 fold change was -0.06.

**Q.** For TRIP10 isoform 2 (UniProt Q15642), which log2 fold change is on record?
**A.** Its log2 fold change is -0.089.

**Q.** How did the log2 fold change turn out when TTI1 (UniProt O43156) was run?
**A.** Its log2 fold change is 0.019.

**Q.** For UFD1 isoform 1 (UniProt Q92890), which log2 fold change is on record?
**A.** Its log2 fold change is -0.036.

**Q.** How did the log2 fold change turn out when TRAPPC13 isoform 5 (UniProt A5PLN9) was run?
**A.** Its log2 fold change is -0.005.

**Q.** For VTI1A (UniProt Q96AJ9), which log2 fold change is on record?
**A.** The log2 fold change was 0.019.

**Q.** With VPS52 (UniProt Q8N1B4) as the target, how does the log2 fold change read?
**A.** Its log2 fold change is -0.033.

**Q.** Which log2 fold change does the source give for TTC4 (UniProt O95801) here?
**A.** The log2 fold change was -0.057.

**Q.** Which log2 fold change does the source give for TMTC3 (UniProt Q6ZXV5) here?
**A.** Its log2 fold change is -0.064.

**Q.** XPO5 (UniProt Q9HAV4) was tested. Which log2 fold change did it give?
**A.** The log2 fold change was -0.024.

**Q.** Which log2 fold change does the source give for UTP3 (UniProt Q9NQZ2) here?
**A.** Its log2 fold change is 0.006.

**Q.** Which log2 fold change does the source give for U2AF2 (UniProt P26368) here?
**A.** Its log2 fold change is -0.026.

**Q.** How did the log2 fold change turn out when TRAPPC2L (UniProt Q9UL33) was run?
**A.** Its log2 fold change is -0.083.

**Q.** With USP14 (UniProt P54578) as the target, how does the log2 fold change read?
**A.** The log2 fold change was -0.016.

**Q.** Which log2 fold change does the source give for USP48 isoform 8 (UniProt Q86UV5) here?
**A.** The log2 fold change was -0.103.

**Q.** Which log2 fold change does the source give for WDCP (UniProt Q9H6R7) here?
**A.** Its log2 fold change is -0.012.

**Q.** With TMEM223 (UniProt A0PJW6) as the target, how does the log2 fold change read?
**A.** The log2 fold change was 0.007.

**Q.** TSC2 (UniProt P49815) was tested. Which log2 fold change did it give?
**A.** Its log2 fold change is -0.001.

**Q.** With TRAPPC8 (UniProt Q9Y2L5) as the target, how does the log2 fold change read?
**A.** Its log2 fold change is -0.011.

**Q.** VPS53 isoform 4 (UniProt Q5VIR6) was tested. Which log2 fold change did it give?
**A.** Its log2 fold change is -0.021.

**Q.** With USO1 isoform 2 (UniProt O60763) as the target, how does the log2 fold change read?
**A.** Its log2 fold change is 0.033.

**Q.** How did the log2 fold change turn out when UCHL5 (UniProt Q9Y5K5) was run?
**A.** Its log2 fold change is -0.001.

**Q.** With TMEM268 isoform 3 (UniProt Q5VZI3) as the target, how does the log2 fold change read?
**A.** The log2 fold change was 0.13.

**Q.** For UBE4A isoform 2 (UniProt Q14139), which log2 fold change is on record?
**A.** The log2 fold change was -0.018.

**Q.** Which log2 fold change does the source give for TRABD (UniProt Q9H4I3) here?
**A.** Its log2 fold change is -0.077.

**Q.** With TSG101 (UniProt Q99816) as the target, how does the log2 fold change read?
**A.** The log2 fold change was 0.003.

**Q.** TMEM189-UBE2V1 (UniProt I3L0A0) was tested. Which log2 fold change did it give?
**A.** The log2 fold change was 0.02.

**Q.** For WDR41 (UniProt Q9HAD4), which log2 fold change is on record?
**A.** Its log2 fold change is -0.012.

**Q.** With TXNL1 (UniProt O43396) as the target, how does the log2 fold change read?
**A.** The log2 fold change was -0.001.

**Q.** For UGDH (UniProt O60701), which log2 fold change is on record?
**A.** Its log2 fold change is -0.063.

**Q.** TTC38 (UniProt Q5R3I4) was tested. Which log2 fold change did it give?
**A.** The log2 fold change was -0.06.
